# Test results reported in PubChem BioAssay (NCATS).
# For part of these data: Measured potencies and affinities stand elsewhere. Calls of active or inactive are those of the source. Where a SMILES comes first, the peptide text is derived from it. Bridges are numbered along the chain shown (N, C = ends). [ ]: non-standard residue; d: D form. The star is where a group is joined. Dab(CH2SO3H) = N[C@@H](CCNCS(=O)(=O)O)C(=O)O; X1 = CC[C@@H](C)CCCCC(=O)*; Dab = NCC[C@H](N)C(=O)O
# How the values were obtained:
# [1] = Ebola virus entry assay, blue channel fluorescence
# [2] = Ebola virus entry assay, green fluorescence channel
# [3] = Ebola virus entry assay, ratio channel readout
# [4] = Ebola virus entry cell assay, ratio channel
# [5] = Ebola virus entry assay, blue channel fluorescence; remark: listed apart in the source
# [6] = Ebola virus entry reporter assay, green channel fluorescence
# [7] = Ebola virus entry assay, blue channel fluorescence; remark: listed apart in the source
# [8] = Ebola virus entry assay, ratio channel
# [9] = Ebola virus entry assay, green channel fluorescence
# [10] = Ebola virus entry assay, reporter ratio channel; AC50: Channel type: primary unless noted; outcome: Channel type: primary unless noted
# [11] = Ebola virus entry assay, blue channel (ratio component)
compound,measurement,setting,value
C=CC[C@@H]1C=C(C)C[C@H](C)C[C@H](OC)[C@H]2O[C@@](O)(C(=O)C(=O)N3CCCC[C@H]3C(=O)O[C@H](C(C)=C[C@@H]3CC[C@H](O)[C@H](OC)C3)[C@@H](C)[C@@H](O)CC1=O)[C@@H](C)C[C@@H]2OC,outcome,[1],inactive
same,outcome,[2],inactive
same,outcome,[3],inactive
same,outcome,[4],inactive
C[C@]12C=CC(=O)N[C@@H]1CC[C@@H]1[C@@H]2CC[C@]2(C)[C@@H](C(=O)Nc3cc(C(F)(F)F)ccc3C(F)(F)F)CC[C@@H]12,outcome,[1],inactive
same,outcome,[2],inactive
same,outcome,[3],inactive
same,outcome,[4],inactive
CSCC[C@H](NC(=O)[C@H](Cc1ccc(OS(=O)(=O)O)cc1)NC(=O)[C@@H](N)CC(=O)O)C(=O)NCC(=O)N[C@@H](Cc1c[nH]c2ccccc12)C(=O)N[C@@H](CCSC)C(=O)N[C@@H](CC(=O)O)C(=O)N[C@@H](Cc1ccccc1)C(N)=O,outcome,[1],inactive
same,outcome,[2],inactive
same,outcome,[5],inactive
same,outcome,[4],inactive
COc1cc([C@@H]2c3cc4c(cc3[C@@H](O[C@@H]3O[C@@H]5CO[C@@H](C)O[C@H]5[C@H](O)[C@H]3O)[C@H]3COC(=O)[C@H]23)OCO4)cc(OC)c1O,outcome,[1],inactive
same,outcome,[2],inactive
same,outcome,[5],inactive
same,outcome,[6],inactive
same,outcome,[4],inactive
CC[C@@H](C)CCCCC(=O)N[C@@H](CCNCS(=O)(=O)O)C(=O)N[C@H](C(=O)N[C@@H](CCNCS(=O)(=O)O)C(=O)N[C@H]1CCNC(=O)[C@H]([C@@H](C)O)NC(=O)[C@H](CCNCS(=O)(=O)O)NC(=O)[C@H](CCNCS(=O)(=O)O)NC(=O)[C@H](CC(C)C)NC(=O)[C@@H](CC(C)C)NC(=O)[C@H](CCNCS(=O)(=O)O)NC1=O)[C@@H](C)O (X1-[Dab(CH2SO3H)]T[Dab(CH2SO3H)][Dab][Dab(CH2SO3H)][dL]L[Dab(CH2SO3H)][Dab(CH2SO3H)]T; lactam 4-C),outcome,[1],inactive
same,outcome,[2],inactive
same,outcome,[3],inactive
same,outcome,[4],inactive
CNCCC=C1c2ccccc2CCc2ccccc21,AC50,[1],8.91 µM (active)
same,outcome,[2],inactive
same,AC50,[3],7.95 µM (active)
same,AC50,[4],7.94 µM (active)
CC1(C)S[C@@H]2[C@H](NC(=O)[C@H](N)c3ccc(O)cc3)C(=O)N2[C@H]1C(=O)O,outcome,[1],inactive
same,outcome,[2],inactive
same,outcome,[5],inactive
same,outcome,[6],inactive
same,outcome,[4],inactive
CC(=O)OCC(=O)[C@@]1(O)[C@H](OC(C)=O)C[C@H]2[C@@H]3CCC4=CC(=O)C=C[C@]4(C)[C@@]3(F)[C@@H](O)C[C@@]21C,outcome,[7],inactive
same,outcome,[8],inactive
same,outcome,[9],inactive
same,outcome,[10],inactive
same,outcome,[11],inactive
CCCNC(C)C(=O)Nc1ccccc1C (centres undefined),outcome,[7],inactive
same,outcome,[8],inactive
same,outcome,[9],inactive
same,outcome,[10],inactive
same,outcome,[11],inactive
CCN(CC)S(=O)(=O)c1ccc(C(=O)O)cc1,outcome,[7],inactive
same,outcome,[8],inactive
same,outcome,[9],inactive
same,outcome,[10],inactive
same,outcome,[11],inactive
O=C(O)Cc1csc(-c2ccc(Cl)cc2)n1,outcome,[7],inactive
same,outcome,[8],inactive
same,outcome,[9],inactive
same,outcome,[10],inactive
same,outcome,[11],inactive
COc1cc(C(=O)N2CCCCCCC2)cc(OC)c1OC,outcome,[7],inactive
same,outcome,[8],inactive
same,outcome,[9],inactive
same,outcome,[10],inactive
same,outcome,[11],inactive
CC(=O)N(CC(O)CO)c1c(I)c(C(=O)NCC(O)CO)c(I)c(C(=O)NCC(O)CO)c1I (centres undefined),outcome,[7],inactive
same,outcome,[8],inactive
same,outcome,[9],inactive
same,outcome,[10],inactive
same,outcome,[11],inactive
CN(C)c1ccc2nc3ccc(=[N+](C)C)cc-3sc2c1,outcome,[7],inactive
same,outcome,[8],inactive
same,outcome,[9],inactive
same,outcome,[10],inactive
same,outcome,[11],inactive
NC(N)=NS(=O)(=O)c1ccc(N)cc1,outcome,[7],inactive
same,outcome,[8],inactive
same,outcome,[9],inactive
same,outcome,[10],inactive
same,outcome,[11],inactive
CCOC(=O)O[C@]1(C(=O)OCCl)CC[C@H]2[C@@H]3CCC4=CC(=O)C=C[C@]4(C)[C@H]3[C@@H](O)C[C@@]21C,outcome,[7],inactive
same,outcome,[8],inactive
same,outcome,[9],inactive
same,outcome,[10],inactive
same,outcome,[11],inactive
CCOc1cc(OCC)c(C(=O)CCC(=O)O)cc1OCC,outcome,[7],inactive
same,outcome,[8],inactive
same,outcome,[9],inactive
same,outcome,[10],inactive
same,outcome,[11],inactive
c1ccc2c(CC3=NCCN3)cccc2c1,AC50,[7],39.8 µM (active)
same,outcome,[8],inactive
same,outcome,[9],inactive
same,AC50,[10],39.8 µM (active)
Nc1ccc(C(=O)Oc2ccccc2)c(O)c1,outcome,[7],inactive
same,outcome,[8],inactive
same,outcome,[9],inactive
same,outcome,[10],inactive
same,outcome,[11],inactive
NC(=O)c1ccc([N+](=O)[O-])cc1Cl,outcome,[7],inactive
same,outcome,[8],inactive
same,outcome,[9],inactive
same,outcome,[10],inactive
same,outcome,[11],inactive
CCOC(=O)NNc1ccc(N(CC)CC(C)O)nn1 (centres undefined),outcome,[7],inactive
same,outcome,[8],inactive
same,outcome,[9],inactive
same,outcome,[10],inactive
same,outcome,[11],inactive
